Assay results published in PubChem BioAssay (NCATS).
Several values for one entry are separate records, joined by “and”; a condition that tells them apart may be missing. Identical values can stand only once. Results filed as inconclusive are left out. Entries that show only a call come without a potency. Values without a mark were called inactive. Activity calls are given as the source filed them. Calls come from the whole dose curve; as a rule, active = well fitted curve in the direction sought with a large enough effect; inconclusive = small, poorly fitted or top-dose-only effect, or another doubt; inactive = no such curve, though single readings can be large; an effect the other way counts as inactive or inconclusive.

Legend:
[1] = tested on: TAB165; assay: qHTS profiling for inhibitors of Plasmodium falciparum proliferation (AID 504749); note: nearly all actives have a fitted effect of over 60% in size; note: potency is the fitted concentration of half-maximal effect; settings: P. falciparum in erythrocytes, SYBR Green DNA, 72 h; series mostly up to 28.7 µM
Summary of the method: (§1)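 Parasite proliferation within erythrocytes, 72 h exposure. Endpoint: SYBR Green I fluorescence after overnight lysis at room temperature. Controls: 0.29 uM artemisinin, DMSO.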

[2] = tested on: W2; assay: as above; settings: P. falciparum in erythrocytes, SYBR Green DNA, 72 h; series mostly up to 28.7 µM
Summary of the method: as §1

[3] = tested on: CRL-7250; assay: Cytotoxic Profiling of Annotated Libraries Using Quantitative High-Throughput Screening (AID 1296008); settings: Five cell lines viability, CellTiter-Glo ATP luminescence, 48-72 h; max response: active compounds read low; note: nearly all actives have a fitted effect of over 60% in size
Summary of the method: (§2)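 Compounds were pin-transferred onto cells and incubated 48 or 72 hr at 37 degree Celsius, 95% humidity. CellTiter-Glo was added, plates sat 10 min at room temperature, then ATP-coupled luminescence was imaged as the viability read-out.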

[4] = tested on: HaCat; assay: as above; settings: Five cell lines viability, CellTiter-Glo ATP luminescence, 48-72 h; max response: active compounds read low
Summary of the method: as §2

[5] = tested on: KB-3-1; assay: as above; settings: Five cell lines viability, CellTiter-Glo ATP luminescence, 48-72 h; max response: active compounds read low
Summary of the method: as §2

[6] = tested on: NIH3T3; assay: as above; settings: Five cell lines viability, CellTiter-Glo ATP luminescence, 48-72 h; max response: active compounds read low
Summary of the method: as §2

[7] = tested on: HACAT; assay: qHTS assay to identify novel small-molecules to repurpose for Merkel cell carcinoma treatment (AID 1296009); settings: MCC and control cell lines, CellTiter-Glo viability, 72 h; at 44.8 µM (top of the series) unless noted; note: nearly all actives have a fitted effect of over 60% in size
Summary of the method: (§3)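 qHTS format: cells treated with library compounds in DMSO across 8 (NPC) or 11 (MIPE) concentrations. Readout after 72 hr at 37 degree celsius was CellTiter-Glo luminescence.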

[8] = tested on: HEK293T; assay: as above; settings: MCC and control cell lines, CellTiter-Glo viability, 72 h; at 44.8 µM (top of the series)
Summary of the method: as §3

[9] = tested on: MCC-13; assay: as above; settings: MCC and control cell lines, CellTiter-Glo viability, 72 h; series mostly up to 46 µM
Summary of the method: as §3

[10] = tested on: MCC-26; assay: as above; settings: MCC and control cell lines, CellTiter-Glo viability, 72 h; series mostly up to 46 µM
Summary of the method: as §3

[11] = tested on: MKL-1; assay: as above; settings: MCC and control cell lines, CellTiter-Glo viability, 72 h; series mostly up to 46 µM
Summary of the method: as §3

[12] = tested on: MKL-2; assay: as above; settings: MCC and control cell lines, CellTiter-Glo viability, 72 h; series mostly up to 46 µM
Summary of the method: as §3

[13] = tested on: UISO; assay: as above; settings: MCC and control cell lines, CellTiter-Glo viability, 72 h; series mostly up to 46 µM
Summary of the method: as §3

[14] = tested on: WaGa; assay: as above; settings: MCC and control cell lines, CellTiter-Glo viability, 72 h; series mostly up to 46 µM
Summary of the method: as §3

[15] = tested on: C33A; assay: Primary qHTS to identify gynecologic anti-cancer compounds using libraries of approved drugs and bioactive compounds (AID 1345084); settings: Gynecologic cancer cell panel viability, ATPlite luminescence, 48 h; series mostly up to 57.5 µM; note: nearly all actives have a fitted effect of over 55% in size
Summary of the method: (§4)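 Cell viability after 48 h drug treatment, ATPlite luminescence readout; five doses.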

[16] = tested on: CAOV3; assay: as above; settings: Gynecologic cancer cell panel viability, ATPlite luminescence, 48 h; series mostly up to 57.5 µM
Summary of the method: as §4

[17] = tested on: CASKI; assay: as above; settings: Gynecologic cancer cell panel viability, ATPlite luminescence, 48 h; series mostly up to 57.5 µM
Summary of the method: as §4

[18] = tested on: HEK293; assay: Cytotoxic Profiling of Annotated Libraries Using Quantitative High-Throughput Screening (AID 1296008); settings: Five cell lines viability, CellTiter-Glo ATP luminescence, 48-72 h; max response: active compounds read low; note: nearly all actives have a fitted effect of over 60% in size
Summary of the method: as §2

[19] = tested on: NIH3T3; assay: qHTS assay to identify novel small-molecules to repurpose for Merkel cell carcinoma treatment (AID 1296009); settings: MCC and control cell lines, CellTiter-Glo viability, 72 h; at 44.8 µM (top of the series) unless noted; note: nearly all actives have a fitted effect of over 60% in size
Summary of the method: as §3

[20] = tested on: CRL-7250; assay: as above; settings: MCC and control cell lines, CellTiter-Glo viability, 72 h; series mostly up to 44.8 µM
Summary of the method: as §3

NCC1(CC(=O)O)CCCCC1
Potency [1]: inactive | Potency [2]: inactive | max response [3]: -5.5% and -5.6% | outcome [4]: inactive | max response [5]: -11.6% and 17.1% | max response [6]: -2.27% and -4.04% | outcome [7]: inactive | outcome [8]: inactive | Potency [9]: inactive | Potency [10]: inactive | Potency [11]: inactive | Potency [12]: inactive | Potency [13]: inactive | Potency [14]: inactive | Potency [15]: inactive | Potency [16]: inactive | Potency [17]: inactive

O=[N+]([O-])c1cc([As](=O)(O)O)ccc1O
Potency [1]: 3.55 µM (active) | Potency [2]: 2.56 µM (active) | max response [3]: -0.161% | outcome [18]: inactive | max response [4]: -8.07% | max response [5]: -14.1% | outcome [6]: inactive | outcome [8]: inactive | Potency [9]: inactive | Potency [10]: inactive | Potency [11]: inactive | outcome [19]: inactive | Potency [13]: inactive | Potency [14]: inactive | Potency [15]: inactive | Potency [16]: inactive | Potency [17]: inactive

CCCN1CCC[C@@H]2Cc3[nH]ncc3C[C@H]21
Potency [2]: inactive | max response [3]: 4.64% | max response [18]: -0.855% | max response [5]: -4.95% | outcome [6]: inactive | Potency [9]: inactive | Potency [10]: inactive | Potency [11]: inactive | Potency [12]: inactive | outcome [19]: inactive | Potency [13]: inactive | Potency [14]: inactive | Potency [15]: inactive | Potency [16]: inactive | Potency [17]: inactive

CC(=O)[C@H]1CC[C@H]2[C@@H]3CC[C@H]4C[C@](C)(O)CC[C@]4(C)[C@H]3CC[C@]12C
Potency [1]: inactive | outcome [3]: inactive | outcome [4]: inactive | max response [5]: -8.61% | outcome [6]: inactive | outcome [20]: inactive | outcome [7]: inactive | outcome [8]: inactive | Potency [9]: inactive | Potency [10]: inactive | Potency [11]: inactive | Potency [12]: inactive | outcome [19]: inactive | Potency [13]: inactive | Potency [14]: inactive | Potency [15]: inactive | Potency [16]: inactive | Potency [17]: inactive

CN1C(=S)CN=C(c2ccccc2)c2cc(Cl)ccc21
Potency [1]: inactive | Potency [2]: inactive | outcome [3]: inactive | outcome [4]: inactive | max response [5]: 4.4% | outcome [6]: inactive | outcome [20]: inactive | outcome [7]: inactive | Potency [9]: inactive | Potency [10]: inactive | Potency [11]: inactive | Potency [12]: inactive | outcome [19]: inactive | Potency [13]: inactive | Potency [14]: inactive | Potency [15]: inactive | Potency [16]: inactive | Potency [17]: inactive

C#CCOC(C(=O)OCCN(C)C)(c1ccccc1)c1ccccc1
Potency [1]: inactive | max response [3]: -6.32% | outcome [4]: inactive | max response [5]: -0.159% | outcome [6]: inactive | outcome [7]: inactive | Potency [9]: inactive | Potency [10]: inactive | Potency [11]: inactive | Potency [12]: inactive | outcome [19]: inactive | Potency [13]: inactive | Potency [14]: inactive | Potency [15]: inactive | Potency [16]: inactive | Potency [17]: inactive

Cc1ccc(S(=O)(=O)N[C@@H](CCCCN)C(=O)CCl)cc1
max response [3]: 3.77% | outcome [4]: inactive | max response [5]: 32.5% | outcome [6]: inactive | outcome [7]: inactive | Potency [9]: inactive | Potency [10]: inactive | Potency [11]: inactive | Potency [12]: inactive | outcome [19]: inactive | Potency [13]: inactive | Potency [14]: inactive | Potency [15]: inactive | Potency [16]: inactive | Potency [17]: inactive

CCC(COC(=O)c1cc(OC)c(OC)c(OC)c1)(c1ccccc1)N(C)C (stereo not drawn)
Potency [2]: 6.75 µM (active) | max response [3]: -3.97% | outcome [4]: inactive | max response [5]: 3.84% | outcome [6]: inactive | outcome [7]: inactive | Potency [9]: inactive | Potency [10]: inactive | Potency [11]: inactive | Potency [12]: inactive | outcome [19]: inactive | Potency [13]: inactive | Potency [14]: inactive | Potency [15]: inactive | Potency [16]: inactive | Potency [17]: inactive

CC1=C2C[C@@H]3[C@@H](CC=C4C[C@@H](O)CC[C@@]43C)[C@@H]2CC[C@]12O[C@H]1C[C@H](C)CN[C@H]1[C@H]2C
max response [3]: 4.78% | outcome [4]: inactive | max response [5]: 6.86% | max response [6]: 0.588% | outcome [7]: inactive | Potency [9]: inactive | Potency [10]: inactive | Potency [11]: inactive | Potency [12]: inactive | Potency [13]: inactive | Potency [14]: inactive

CC(C)(C)NCC(O)c1cc(Cl)c(N)c(Cl)c1 (stereo not drawn)
Potency [2]: 6.75 µM (active) | outcome [3]: inactive | max response [4]: -3.36% | max response [5]: -14.9% | outcome [6]: inactive | outcome [20]: inactive | Potency [9]: inactive | Potency [10]: inactive | Potency [11]: inactive | Potency [12]: inactive | outcome [19]: inactive | Potency [13]: inactive | Potency [14]: inactive | Potency [15]: inactive | Potency [16]: inactive | Potency [17]: inactive

C=CCN1CC[C@]23c4c5ccc(O)c4O[C@H]2C(=O)CC[C@@]3(O)[C@H]1C5
max response [3]: -3.06% | max response [18]: -4.65% | max response [4]: -19.7% | max response [5]: -7.11% and -7.3% | max response [6]: -3.86% | Potency [9]: inactive | Potency [10]: inactive | Potency [11]: inactive | Potency [12]: inactive | Potency [13]: inactive | Potency [14]: inactive | Potency [15]: inactive | Potency [16]: inactive | Potency [17]: inactive

Cc1ccc2c(c1)C1CN(C)CCC1N2 (stereo not drawn)
max response [3]: -0.945% | outcome [4]: inactive | max response [5]: -4.81% | outcome [6]: inactive | outcome [7]: inactive [at 17.4 µM] | Potency [9]: inactive | Potency [10]: inactive | Potency [11]: inactive | Potency [12]: inactive | outcome [19]: inactive [at 17.4 µM] | Potency [13]: inactive | Potency [14]: inactive | Potency [15]: inactive | Potency [16]: inactive | Potency [17]: inactive
